D1 antagonist = antagonists of human D1 dopamine receptor; 3.2% of 360,000 active; AID 504652; activity change, negative = inhibition, % at 10 µM; HEK293 TREx D1 cells, calcium flux, dopamine EC80; hits give low values; in the data active = activity change below about -30%; also: % is scaled to controls: 0 for no effect and ±100 for the full control effect
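Compound effects on dopamine-evoked calcium signalling were measured in tetracycline-induced HEK293 Trex D1 cells. Dopamine at EC80 followed a 180 s compound pre-read, and fluorescence was tracked kinetically for 180 s more.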
TRHR agonist-1 = TRH receptor (human) agonism. P34981. TRHR cells, calcium flux fluo-8, FDSS agonist mode. activation, % at 2 µM. 0.18% of 360,000 active. AID 493084; in the data active = activation above about 30%; also: 0% is about no effect
Target sequence (P34981 whole entry, looked up): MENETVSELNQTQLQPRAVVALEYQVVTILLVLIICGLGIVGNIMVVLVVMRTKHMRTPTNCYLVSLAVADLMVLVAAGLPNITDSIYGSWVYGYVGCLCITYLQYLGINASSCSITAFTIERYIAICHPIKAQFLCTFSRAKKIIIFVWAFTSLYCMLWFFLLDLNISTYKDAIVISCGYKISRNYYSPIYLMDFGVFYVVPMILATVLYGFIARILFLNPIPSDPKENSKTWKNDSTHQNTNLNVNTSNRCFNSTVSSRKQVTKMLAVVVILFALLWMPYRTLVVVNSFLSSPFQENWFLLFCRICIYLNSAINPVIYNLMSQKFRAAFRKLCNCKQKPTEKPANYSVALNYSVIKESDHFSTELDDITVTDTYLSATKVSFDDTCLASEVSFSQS
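TRHR-expressing cells, plated overnight in medium with 10% serum, were loaded with fluo-8 calcium dye at room temperature. After a 10 s baseline, library compound was pin-added and calcium release was recorded kinetically (ex 480/em 530) as agonist response.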
D1 ag = activates the human D1 dopamine receptor | P21728 | HEK293 T-REx D1 cells, calcium flux, agonist mode | activation, % at 2 µM | 1% of 360,000 active; in the data active = activation above about 30%; also: 0% is about no effect
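Agonism was scored from calcium flux recorded over 180 s (1 read/s) after pintool compound addition, following a 10-cycle baseline. Cells were inducible force-coupled HEK293 TREx D1, plated overnight at 30 C and loaded with no-wash calcium dye.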
TRHR enhancer-1 = TRH receptor (human) allosteric enhancement; TRHR cells, fluo-8 calcium fluorescence, EC20 TRH enhancement; enhancement, % at 2 µM; 0.66% of 360,000 active; in the data active = enhancement above about 30%; also: 0% is about no effect
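Enhancer read-out: after compound pinning and an initial kinetic agonist-mode read, an EC20 of TRH (10 nM final) was injected and fluo-8 calcium signal (Ex 480/Em 530) followed at 1 s/cycle for 100 cycles in TRHR-expressing cells.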
D1 PAM = human D1 dopamine receptor positive modulation; HEK293 TREx D1 cells, calcium flux, dopamine EC20 potentiation; potentiation, % at 10 µM; 0.036% of 360,000 active; in the data active = potentiation above about 30%; also: 0% is about no effect
TRHR enhancer-2 = confirmation of human TRH receptor allosteric enhancers | shares compounds with TRHR enhancer-1 | TRH receptor cell assay, enhancer confirmation qHTS | activity change, negative = inhibition, % at 46.1 µM | 970 tested, under 10 active | AID 493076;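 also: compound effect scored on response to added TRH at EC20 of 10 nM; 0% is about no effect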
TRHR agonist-2 = human TRH receptor agonism confirmation; shares compounds with TRHR enhancer-1; TRHR-expressing cells, agonist activation read-out; Potency, µM (highest dose often 46.1 µM), inactives show at the highest dose activation, usual class: activators; 8% of 970 active; AID 493078; also: potency is read from the fitted curve at half-maximal effect; 0% is about no effect; nearly all actives have a fitted effect of over 75% in size
Numbers without * were called inactive; ? = inconclusive; · = not tested or not shown. The list is not random: actives were taken first. Their share in the collection is about 4.7%. Unless noted, calls follow the shape of the dose curve; as a rule, active = well fitted curve in the direction sought with a large enough effect; inconclusive = small, poorly fitted or top-dose-only effect, or another doubt; inactive = no such curve, though single readings can be large; an effect the other way counts as inactive or inconclusive.

SMILES	D1 antagonist	TRHR agonist-1	D1 ag	TRHR enhancer-1	D1 PAM	TRHR enhancer-2	TRHR agonist-2
C/C=C(\C)CN1CCN(c2ccccc2)CC1	-23.7	-0.1	2.6	-1.6	-2.3	·	·
CN(CC(=O)Nc1ccccc1C(F)(F)F)C(=O)c1ccccc1Sc1ccccc1C#N	-3.3	-0.1	7.8	-24.6	·	·	·
COc1ccc(NC(=O)Nc2ccc3c(c2)CCC3)cc1OC	7.1	0.1	1.8	-2.7	-0.5	·	·
CN(Cc1ccco1)C(=O)c1ccc2c(c1)N(Cc1ccccc1F)C(=O)c1ccccc1S2	-1.5	-1.3	11.7	-0.7	-5.7	·	·
COC(=O)C1=C(C)N(c2ccc(OC)cc2)C(C)=C(C(=O)OC)C1c1ccc(OC)cc1	-19.6	-0.3	3.9	41.3*	0.6	-4.8	-0.7%
CCOc1cc(CNC(=O)c2ccc3nc(CCc4ccccc4)oc3c2)ccc1OC	-6.9	0.1	6.0	-3.2	-2.8	·	·
COc1ccc(CC(=O)Nc2cccc(SC)c2)cc1OC	-27.1	-0.1	7.8	-4.5	-1.2	·	·
COc1cc(/C=C(\C#N)c2nc3ccccc3n2C)cc(OC)c1O	1.4	118.7*	63.8*	17.3	-3.5	-1.0	18.4µM*
CCOC(=O)c1ccc(NC(=O)CN(C)S(=O)(=O)c2ccc(OC)cc2)cc1	-15.7	-0.7	1.8	2.3	-0.3	·	·
CCc1ccc(CN(C)Cc2nc(-c3cccc(Cl)c3)no2)nc1	3.9	-0.4	1.5	47.7*	3.4	-11.0	8.6%
Cc1ccc(-c2csc3ncnc(N4CCN(Cc5ccccc5)CC4)c23)cc1	6.0	0.5	1.8	53.9*	-4.8	-3.1	-0.7%
Cc1cc(C)cc(NC(=O)C(NS(=O)(=O)c2cccc3nsnc23)c2ccccc2)c1 (configuration not stated)	4.6	0.6	5.9	-1.1	5.0	·	·
COc1cccc(NC(=O)CCN2CCOCC2)c1	13.9	0.1	0.5	62.5*	-2.1	-2.9	6.5%
CSc1ccc(-c2nnc(NC(=O)c3ccc4c(c3)OCCO4)o2)cc1	-7.5	-0.2	3.1	3.7	-1.6	·	·
N#Cc1ccccc1OCc1nnc(-c2ccccc2Br)o1	18.8	-0.4	0.2	44.0*	3.7	-17.9	3.3%
O=C(N/N=C/c1c(O)n(-c2ccccc2Cl)c(=O)c2ccccc12)c1cccnc1	0.8	29.2	28.2	40.4*	-0.4	8.5	?
O=C(NCc1csc(-c2ccccc2)n1)c1ccco1	-5.4	-0.6	3.8	-4.6	-4.0	·	·
Cc1ccc(C(=O)Nc2cc3cc(Cl)ccc3oc2=O)cc1	3.4	-1.0	1.8	-2.5	-0.3	·	·
CCCCCn1c(=O)c(F)cn(Cc2ccc(OC)c([N+](=O)[O-])c2)c1=O	7.9	0.1	1.4	6.0	-0.6	·	·
COc1ccc(OC)c(CN2CCC(Cc3ccccc3)CC2)c1	-15.1	28.1	9.3	2.7	-10.2	-0.5	-0.6%
CCCCOc1ccc(C(=O)N/C(=C/C=C/c2ccccc2)C(=O)O)cc1	-4.3	28.6	2.3	-1.1	8.1	-6.0	0.5%
CCn1cc(C(=O)NCCc2ccc(Cl)cc2)c(=O)c2cc(S(=O)(=O)N(C)C3CCCCC3)ccc21	19.6	0.9	0.2	3.8	1.8	·	·
CN(N)C(=S)NCc1ccccc1	5.6	0.6	0.7	7.6	-0.8	·	·
O=C1/C(=C/c2ccccc2)Nc2ccccc21	-10.7	49.9*	50.0*	10.4	-3.5	13.6	16.4µM*
Cc1ccc2scc(N3CCCCC3)c(=O)c2c1	7.7	0.0	0.1	-4.9	-0.3	·	·
COc1cc(/C=C(/C#N)C(=O)NC(C)c2ccccc2)cc(OC)c1O (configuration not stated)	3.8	118.2*	94.7*	0.2	1.2	7.8	20.6µM*
COc1ccc2c(c1)cc(C(=O)N/N=C/c1c(O)c(C(=O)O)cc3ccccc13)n2C	1.9	33.4*	8.7	-1.2	-1.1	?	18.4µM*
COc1ccc(F)cc1S(=O)(=O)N1CCN(c2ccccn2)CC1	10.3	0.6	1.2	-6.9	1.3	·	·
Cc1ccc2nc(-c3ccc(NC(=O)COC(=O)c4cncc(Br)c4)cc3)sc2c1	-3.1	0.2	1.0	43.7*	-6.5	4.6	-0.5%
